Active and inactive are the calls of the source.

Assay [1] in a line: small molecules captured by biotinylated probe aFSTL3 – biochemical, small-molecule microarray, fluorescence 635/667, stem cell growth factor project, primary screen (AID 1064).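 Further: measures binding of the biotinylated anti-FSTL3 antibody to printed compounds.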 The settings on record: higher = more signal.
The nature of assay [2]: binders from COS7 lysate, DM2A8 probe, primary screen, torsin A project, cell lysate, small-molecule microarray, fluorescence 635/667 (AID 1065). The settings on record: higher = more signal, COS7 lysate expressing mutant human TOR1A.
A short description of assay [3]: small molecules captured by biotinylated probe aFGF2 – biochemical, small-molecule microarray, fluorescence 635/667, stem cell growth factor project, primary screen (AID 1067).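 Further: measures binding of biotinylated aFGF2 protein to printed compounds on slides; z-score merges feature fluorescence and signal-to-noise across triplicate slides.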 The settings on record: higher = more signal.
A short description of assay [4]: small molecules captured by biotinylated probe aFGF10 – biochemical, small-molecule microarray, fluorescence 635/667, stem cell growth factor project, primary screen (AID 1071).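 Further: score merges 667 nm spot intensity and signal to noise from triplicate slides.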 The settings on record: higher = more signal.
Assay [5] concerns the target Neurogenic locus notch homolog protein 2 (Homo sapiens) (UniProt Q04721). Description: small molecules binding Notch2 protein – biochemical, small-molecule microarray, 635 nm fluorescence, stem cell growth factors, primary screen (AID 1073). The note with it: higher = more signal.
Assay [6] has as its target Pro-neuregulin-1, membrane-bound isoform (Homo sapiens) (UniProt Q02297). Put plainly: small molecules binding neuregulin-1 protein – biochemical, small-molecule microarray, fluorescence 635/667, psychiatric disease protein project, primary screen (AID 1075).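 Further: score combines 667 nm spot fluorescence with signal to noise.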 The note with it: NRG1 binding, 635 nm fluorescence, higher = more signal.
Assay [7] deals with Neuregulin-1 EGF-like domain. Put plainly: small molecules binding NRG1 EGF domain – biochemical, small-molecule microarray, 635 nm fluorescence, primary screen (AID 1081).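 Further: binding of the protein to compounds printed on small-molecule microarray slides.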 The settings on record: higher = more signal.
Assay [8] is described as follows: FRG1 expression reporter modulators in myotubes – cell-based, C2C12 myotubes, firefly/Renilla luciferase, luminescence, FRG1 inhibition for FSHD, primary screen (AID 1084). The note with it: FRG1 promoter luciferase, higher = more signal, called active from +8 up or from −8 down.
Assay [9] in a line: small molecules captured by biotinylated probe aFST – biochemical, small-molecule microarray, fluorescence 635/667, stem cell growth factor project, primary screen (AID 1086).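 Further: score merges 667 nm fluorescence with signal-to-noise of each printed compound spot.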 The settings on record: higher = more signal.
A short description of assay [10]: binders of probe aHhip on microarray, primary screen, stem cell growth factor project, biochemical, small-molecule microarray, fluorescence 635/667 (AID 1087).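 Further: score merges spot fluorescence at 667nm with spot signal to noise ratio.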 The note with it: higher = more signal.
For assay [11], the system named is PRMT1 (protein arginine N-methyltransferase 1). Put plainly: small molecules binding arginine methyltransferase PRMT1 – biochemical, small-molecule microarray, 635 nm fluorescence, primary screen (AID 1088).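 Further: binding of Prmt1 protein to compounds spotted on small-molecule microarray slides.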 The settings on record: higher = more signal.
Assay [12] can be described thus: growth effects on S. cerevisiae YJM789 – YJM789 clinical isolate, OD600, 24 h, basal, primary screen (AID 1089).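 Further: growth of clinical yeast isolate S. cerevisiae YJM 789 seeded 1000 cells per well; test concentration not given here.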 The settings on record: higher = more signal, called active from +8 up or from −8 down.
Assay [13] in a line: S. pombe growth modifiers, basal conditions – strain 972, OD600, 24 h, no modulator, primary screen (AID 1090).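 Further: basal condition with compound alone and no growth modifier present; test concentration not given here.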 The note with it: S. pombe 972 growth, higher = more signal, called active from +8 up or from −8 down.
A short description of assay [14]: budding yeast growth modifiers under rapamycin – strain BY4716, OD600, 96 h, primary screen (AID 1091). Further: test concentration not given here. The note with it: S. cerevisiae BY4716 + rapamycin, higher = more signal, called active from +8 up or from −8 down.
Assay [15] addresses Torsin-1A-interacting protein 2 (Homo sapiens) (UniProt Q8NFQ8). Description: small molecules binding lysate-expressed LULL1 – cell lysate, human LULL1 lysate, 635/667 nm fluorescence, primary screen (AID 1092).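 Further: probe is lysate of COS7 cells overexpressing human LULL1; score merges per-feature 667 nm fluorescence with signal-to-noise.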 The settings on record: small-molecule microarray, hLULL1 lysate binding, 635 nm fluorescence; higher = more signal.
The nature of assay [16]: optical density change of DRC41 E. coli – strain DRC41, OD650, 24 h, E. coli filamentation project, primary screen (AID 1093).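 Further: MC1000 strain lacking acrAB efflux and sulA so SOS filamentation is blocked; test concentration not given here.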 The settings on record: E. coli DRC41 growth, higher = more signal, called active from +8 up or from −8 down.
Assay [17] can be described thus: probe aLefty2 binding to arrayed compounds – biochemical, biotinylated probe, 635/667 nm fluorescence, primary screen (AID 1094).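 Further: score merges spot fluorescence near 667 nm with spot signal-to-noise ratio.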 The note with it: small-molecule microarray, higher = more signal.
In assay [18] the test system is Noggin (protein binding on small-molecule microarray). Put plainly: small molecules binding Noggin protein – biochemical, 635/667 nm fluorescence, primary screen (AID 1095).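 Further: score merges 667 nm feature fluorescence with signal to noise over triplicate slides.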 The note with it: 635 nm fluorescence, higher = more signal.
For assay [19], the target named is Neurogenic locus notch homolog protein 3 (Homo sapiens) (UniProt Q9UM47). Description: small molecules binding NOTCH3 protein – biochemical, 635/667 nm fluorescence, primary screen (AID 1096). The settings on record: small-molecule microarray, 635 nm fluorescence, higher = more signal.
Assay [20] in a line: probe aEGFR binding to arrayed compounds – biochemical, biotinylated probe, 635/667 nm fluorescence, primary screen (AID 1097).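 Further: probe is a biotinylated anti-EGFR antibody binding compounds printed on slides; score combines fluorescence near 667 nm and signal to noise of each spot.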 The settings on record: small-molecule microarray, higher = more signal.

Neurogenic locus notch homolog protein 3 (Homo sapiens), sequence (Q9UM47 whole entry, looked up): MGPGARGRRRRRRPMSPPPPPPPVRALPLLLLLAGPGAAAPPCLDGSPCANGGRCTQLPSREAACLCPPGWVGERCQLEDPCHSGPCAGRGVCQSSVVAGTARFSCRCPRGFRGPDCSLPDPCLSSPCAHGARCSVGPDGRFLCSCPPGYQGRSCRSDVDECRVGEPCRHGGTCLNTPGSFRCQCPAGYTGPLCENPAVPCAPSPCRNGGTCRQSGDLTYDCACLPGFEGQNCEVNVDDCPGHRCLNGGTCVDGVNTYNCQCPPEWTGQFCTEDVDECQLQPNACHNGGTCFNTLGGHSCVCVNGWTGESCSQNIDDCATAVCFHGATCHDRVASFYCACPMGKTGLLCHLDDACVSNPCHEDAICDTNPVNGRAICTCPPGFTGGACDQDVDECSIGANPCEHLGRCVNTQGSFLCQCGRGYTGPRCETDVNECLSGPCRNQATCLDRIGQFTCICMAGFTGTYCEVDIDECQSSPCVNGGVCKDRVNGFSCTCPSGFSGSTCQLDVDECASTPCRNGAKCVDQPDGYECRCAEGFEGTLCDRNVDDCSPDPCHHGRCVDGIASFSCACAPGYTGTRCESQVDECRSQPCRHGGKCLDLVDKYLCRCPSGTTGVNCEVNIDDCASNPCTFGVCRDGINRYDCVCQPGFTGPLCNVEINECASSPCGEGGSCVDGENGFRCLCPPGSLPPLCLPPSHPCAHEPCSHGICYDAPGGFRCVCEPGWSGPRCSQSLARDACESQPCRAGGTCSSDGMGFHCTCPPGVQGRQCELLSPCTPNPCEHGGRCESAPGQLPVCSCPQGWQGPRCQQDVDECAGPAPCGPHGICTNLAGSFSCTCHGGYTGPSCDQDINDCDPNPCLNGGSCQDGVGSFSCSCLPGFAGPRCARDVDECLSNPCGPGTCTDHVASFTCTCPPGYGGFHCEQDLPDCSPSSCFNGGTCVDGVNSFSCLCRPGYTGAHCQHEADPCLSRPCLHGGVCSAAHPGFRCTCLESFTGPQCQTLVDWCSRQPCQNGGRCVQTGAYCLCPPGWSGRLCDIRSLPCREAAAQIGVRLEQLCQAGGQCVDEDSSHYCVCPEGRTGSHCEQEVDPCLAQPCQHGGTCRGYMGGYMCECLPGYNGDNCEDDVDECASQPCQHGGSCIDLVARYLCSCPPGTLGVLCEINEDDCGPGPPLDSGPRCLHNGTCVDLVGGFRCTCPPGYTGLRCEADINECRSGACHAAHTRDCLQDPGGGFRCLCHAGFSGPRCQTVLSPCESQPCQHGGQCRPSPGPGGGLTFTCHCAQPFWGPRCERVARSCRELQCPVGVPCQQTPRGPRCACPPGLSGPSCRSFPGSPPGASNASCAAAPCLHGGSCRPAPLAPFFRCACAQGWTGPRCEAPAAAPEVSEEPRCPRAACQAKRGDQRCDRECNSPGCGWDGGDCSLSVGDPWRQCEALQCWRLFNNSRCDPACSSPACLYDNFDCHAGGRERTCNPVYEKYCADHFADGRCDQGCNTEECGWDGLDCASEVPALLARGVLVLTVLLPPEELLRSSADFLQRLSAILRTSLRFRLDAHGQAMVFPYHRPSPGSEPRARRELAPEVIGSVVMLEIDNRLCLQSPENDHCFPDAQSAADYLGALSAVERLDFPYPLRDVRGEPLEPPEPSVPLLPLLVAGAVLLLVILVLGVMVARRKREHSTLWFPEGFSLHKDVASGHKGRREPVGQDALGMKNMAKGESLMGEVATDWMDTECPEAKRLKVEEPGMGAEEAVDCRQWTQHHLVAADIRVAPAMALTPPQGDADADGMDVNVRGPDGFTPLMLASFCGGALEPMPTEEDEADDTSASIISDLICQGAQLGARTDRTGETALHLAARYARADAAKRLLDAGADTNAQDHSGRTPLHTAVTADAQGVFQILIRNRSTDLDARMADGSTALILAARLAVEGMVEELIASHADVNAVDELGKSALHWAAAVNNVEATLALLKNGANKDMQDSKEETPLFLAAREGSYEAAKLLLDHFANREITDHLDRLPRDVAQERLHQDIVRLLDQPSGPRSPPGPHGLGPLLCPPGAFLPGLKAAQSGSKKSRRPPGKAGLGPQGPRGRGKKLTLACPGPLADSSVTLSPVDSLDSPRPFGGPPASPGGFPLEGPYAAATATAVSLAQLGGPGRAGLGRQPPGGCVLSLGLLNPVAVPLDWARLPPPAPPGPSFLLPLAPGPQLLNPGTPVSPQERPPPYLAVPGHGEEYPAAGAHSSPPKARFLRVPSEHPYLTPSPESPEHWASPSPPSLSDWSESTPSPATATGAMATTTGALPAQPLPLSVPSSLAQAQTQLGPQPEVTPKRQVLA
Pro-neuregulin-1, membrane-bound isoform (Homo sapiens), sequence (Q02297 whole entry, looked up, the tested form may be a part, canonical isoform): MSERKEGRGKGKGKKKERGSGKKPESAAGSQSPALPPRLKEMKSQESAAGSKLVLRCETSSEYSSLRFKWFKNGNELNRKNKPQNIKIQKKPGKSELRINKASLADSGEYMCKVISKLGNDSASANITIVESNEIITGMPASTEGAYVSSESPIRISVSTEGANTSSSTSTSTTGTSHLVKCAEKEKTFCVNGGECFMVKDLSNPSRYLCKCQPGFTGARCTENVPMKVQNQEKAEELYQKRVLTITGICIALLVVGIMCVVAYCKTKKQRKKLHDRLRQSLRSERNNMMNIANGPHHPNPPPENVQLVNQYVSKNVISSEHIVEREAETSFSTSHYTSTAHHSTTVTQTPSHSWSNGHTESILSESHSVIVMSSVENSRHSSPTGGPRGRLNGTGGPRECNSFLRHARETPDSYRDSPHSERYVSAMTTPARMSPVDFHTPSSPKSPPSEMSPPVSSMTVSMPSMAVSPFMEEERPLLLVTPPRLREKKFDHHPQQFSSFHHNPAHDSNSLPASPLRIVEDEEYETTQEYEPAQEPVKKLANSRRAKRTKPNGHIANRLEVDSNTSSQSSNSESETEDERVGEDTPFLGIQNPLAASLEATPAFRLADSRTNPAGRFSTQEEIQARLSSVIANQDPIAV
Torsin-1A-interacting protein 2 (Homo sapiens), sequence (Q8NFQ8 whole entry, looked up): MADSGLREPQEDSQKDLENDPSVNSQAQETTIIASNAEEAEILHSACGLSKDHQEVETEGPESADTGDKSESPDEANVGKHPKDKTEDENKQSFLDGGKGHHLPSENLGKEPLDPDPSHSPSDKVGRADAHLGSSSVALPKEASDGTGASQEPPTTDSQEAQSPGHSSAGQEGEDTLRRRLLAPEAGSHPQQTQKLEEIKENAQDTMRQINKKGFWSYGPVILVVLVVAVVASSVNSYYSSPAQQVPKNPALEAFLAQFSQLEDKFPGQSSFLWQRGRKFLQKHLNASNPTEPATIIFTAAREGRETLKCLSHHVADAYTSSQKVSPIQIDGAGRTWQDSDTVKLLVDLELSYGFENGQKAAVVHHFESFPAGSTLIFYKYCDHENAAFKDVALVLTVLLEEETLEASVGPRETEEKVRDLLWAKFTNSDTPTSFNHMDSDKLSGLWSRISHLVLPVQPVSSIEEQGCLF

Consider `O=C1OCCC/C=C\[C@H]2OC34C=CCN(Cc5ccccc5)C(=O)[C@H]3N(CCCO)C(=O)[C@@H]4C12` (stereo not given in full), for which the composite z-score in [1] is 0.985; in [2], 2.29; in assay [3] it was -0.145; in assay [4], -0.458; in assay [5], -1.15; in [6], 0.822. Moreover, the composite z-score in [7] is 0.703; in [9] it was -0.572; in assay [10] it was -0.0994; in [11], -0.523; in assay [15], 1.83; in assay [17] it was -0.126. The values for the composite z-score in assay [18], in assay [19] and in [20] were -1.75, -0.386 and -0.246, respectively. In addition, the z-score in assay [8] is 0.308 (inactive); in assay [12], 0.769 (inactive); in assay [13] it was -0.0304 (inactive); in assay [14] it was 0.972 (inactive); in assay [16], 0.872 (inactive).

As to `CC1CC/C=C\[C@H]2OC34C=CCN(Cc5ccccc5)C(=O)[C@H]3N(CCCO)C(=O)[C@@H]4C2C(=O)O1` (stereo not given in full), the composite z-score in assay [1] is 0.291; in assay [2] it was 0.141; in assay [3], -0.118; in assay [4], -0.365; in assay [5] it was -0.557; in assay [6], 0.909. Further, the composite z-score in [7] is 1.48; in assay [9] it was -0.662; in [10] it was -0.0645; in [11], 0.398; in [15], 1.97; in [17] it was -0.254. Also, the composite z-score in assay [18] is -1.12; in [19], -0.106; in [20] it was -0.283. Moreover, the z-score in [8] was 0.242 (inactive); in [12], -1.7 (inactive); in assay [13] it was -1.25 (inactive); in assay [14], -0.807 (inactive); in assay [16], 0.56 (inactive).

Regarding `O=C1NC(=O)C2C1C=CC(C(O)c1cc(C(F)(F)F)cc(C(F)(F)F)c1)N2Nc1ccccn1` (stereo not given), the composite z-score in [1] is -0.119; in assay [2], 0.134; in assay [3] it was -0.0524; in assay [4] it was 0.121; in [5], 0.312; in assay [6] it was 0.969. Besides, the composite z-score in assay [7] was 1.03; in [9], 0.138; in [10] it was -0.0726; in [11], 0.463; in [15] it was 1.21; in assay [17], 0.05. In addition, the values for the composite z-score in assay [18], in assay [19] and in [20] were 0.159, 0.429 and -0.129, respectively. Besides, the z-score in assay [8] was 0.589 (inactive); in assay [12] it was 0.307 (inactive); in [13], 1.19 (inactive); in assay [14] it was -0.697 (inactive); in [16] it was -1.02 (inactive).

Take `CO[C@H]1O[C@H](CO)[C@@H](OC(=O)Nc2ccc(C(F)(F)F)cc2)[C@H](OC(=O)Nc2ccc3c(c2)OCO3)[C@@H]1OC(=O)Nc1ccc2c(c1)OCO2`: the composite z-score in assay [1] was -0.139; in assay [2], 1.62; in assay [3] it was 0.0666; in assay [4], 1.22; in assay [5] it was 1.51; in assay [6], 1.76. Moreover, the composite z-score is 1.29 in assay [7]; -0.0167 in [9]; 0.124 in assay [10]; 1.54 in assay [11]; 3.11 in [15]; -0.0021 in [17]. In addition, the values for the composite z-score in assay [18], in [19] and in [20] were 0.476, 1.08 and 0.0869, respectively. Further, the z-score in assay [8] was 3.93 (inactive); in [12] it was 2.76 (inactive); in [13], 0.942 (inactive); in [14] it was 10 (active); in assay [16] it was 2.24 (inactive).

Take `CN(C)C(=O)[C@@]1(CCS(=O)(=O)c2ccccc2)COC(c2ccc(OCCCO)cc2)=N1`: the composite z-score in [1] was 0.578; in [2], -0.149; in assay [3] it was 0.127; in assay [4], 0.568; in [5], 0.331; in [6] it was 1.8. In addition, the composite z-score was 1.36 in [7]; 0.47 in assay [9]; -0.141 in [10]; 0.494 in assay [11]; 3.63 in [15]; -0.0258 in assay [17]. Besides, the composite z-score in assay [18] is -0.252; in [19] it was -0.136; in [20], 0.36. In addition, the z-score in assay [8] was -2.05 (inactive); in [12], -0.126 (inactive); in assay [13] it was 1.45 (inactive); in assay [14] it was 0.546 (inactive); in assay [16], 0.199 (inactive).

For the origin of these results see PubChem BioAssay.
